aSyn UTR inh – 5' untranslated region of α-synuclein, MLPCN primary screen; alpha-synuclein 5'UTR reporter, inhibitor activity; inhibition, % (tested at 7.5 µM); 300,000 compounds, 0.82% hits; AID 1813; in the data active = inhibition above about 60%;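 note: H4 neuroglioblastoma cells stably carrying SNCA 5'UTR luciferase fusion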
KLF5 inhibitor – inhibitors of KLF5 expression; DLD-1 KLF5 promoter-luciferase reporter, luminescence; AID 1700; 290,000 compounds, 0.23% hits; inhibition, % at 5 µM;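 active = inhibition above a per-plate limit of that plate's mean compound inhibition plus 3 SD, cut at about 60% in these data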;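 note: higher means less KLF5 promoter-driven luciferase light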
TMEM16A act – mouse TMEM16A channel activation, primary screen; 340,000 compounds, 0.3% hits; Q8BHY3; HEK293 TMEM16A/YFP-H148Q/I152L, iodide quench fluorescence; active compounds read low; B-score at 10 µM; AID 623877;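 active = fluorescence-ratio B-score plate-corrected deviation score at least 3 library SD below zero, with starting fluorescence score within 5 deviations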;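 note: channel opened by trigger with iodide after compound preincubation; score built on the fluorescence ratio of max minus min over baseline; more negative score means more quench and so TMEM16A activation or potentiation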
Target sequence (Q8BHY3 whole entry, looked up): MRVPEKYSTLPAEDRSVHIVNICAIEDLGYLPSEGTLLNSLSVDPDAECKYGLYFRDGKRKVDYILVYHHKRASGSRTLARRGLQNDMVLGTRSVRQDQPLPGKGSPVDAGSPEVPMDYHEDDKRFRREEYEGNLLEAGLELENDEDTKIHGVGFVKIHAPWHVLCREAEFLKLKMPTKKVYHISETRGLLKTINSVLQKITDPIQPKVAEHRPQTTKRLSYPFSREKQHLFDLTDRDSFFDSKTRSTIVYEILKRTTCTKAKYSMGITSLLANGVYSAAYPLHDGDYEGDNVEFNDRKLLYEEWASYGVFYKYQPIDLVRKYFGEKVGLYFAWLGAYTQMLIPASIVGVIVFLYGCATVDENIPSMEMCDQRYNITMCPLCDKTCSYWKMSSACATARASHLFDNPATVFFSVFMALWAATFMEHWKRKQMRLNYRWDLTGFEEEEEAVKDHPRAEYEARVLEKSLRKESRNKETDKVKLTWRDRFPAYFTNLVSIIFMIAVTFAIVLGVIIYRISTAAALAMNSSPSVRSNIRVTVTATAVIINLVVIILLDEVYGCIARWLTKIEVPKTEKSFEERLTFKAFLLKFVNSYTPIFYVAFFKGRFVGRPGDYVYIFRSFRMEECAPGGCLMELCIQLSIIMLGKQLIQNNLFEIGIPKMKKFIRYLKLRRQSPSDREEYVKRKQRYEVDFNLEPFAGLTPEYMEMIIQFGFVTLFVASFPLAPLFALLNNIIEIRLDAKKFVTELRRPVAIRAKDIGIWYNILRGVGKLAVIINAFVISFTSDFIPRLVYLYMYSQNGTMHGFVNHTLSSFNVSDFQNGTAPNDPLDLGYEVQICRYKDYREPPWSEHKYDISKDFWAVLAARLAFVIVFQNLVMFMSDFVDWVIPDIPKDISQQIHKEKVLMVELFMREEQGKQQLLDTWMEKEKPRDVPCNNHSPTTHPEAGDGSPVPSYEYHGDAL
TMEM16A inh – inhibitors of mouse TMEM16A calcium-activated chloride channel. Q8BHY3. HEK293 TMEM16A/YFP iodide influx fluorescence, ionomycin. normalized B-score (activity score, 25-100; higher = stronger inhibition) at 10 µM. 310,000 compounds, 1.2% hits. AID 588511;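 active = ratio plate-corrected score three or more library SD toward inhibition, starting fluorescence score within five deviations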;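 note: score derived from kinetic fluorescence span divided by baseline fluorescence per well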
Jurkat NFkB inh – inhibitors of the PMA/ionomycin-induced NF-kB reporter in Jurkat cells; PMA/ionomycin-induced NF-kB luciferase reporter, luminescence; inhibition, % at 4 µM; 330,000 compounds, 0.53% hits; in the data active = inhibition above about 50%
697 NFkB inh – inhibitors of the PMA/ionomycin-induced NF-kB reporter in 697 B cells; 330,000 compounds, 0.33% hits; inhibition, % at 4 µM; 697 B-cell NF-kB luciferase reporter, 16 h; in the data active = inhibition above about 35%
Of the large screens only hits and unclear results are named; the others gave an inactive call. Hits are enriched below; roughly 2.5% of the tested compounds scored in any of these assays.

COc1cccc(NC(=O)c2ccccc2)c1	none (no result: aSyn UTR inh, KLF5 inhibitor)
CNC(=O)C(C)NS(=O)(=O)c1ccc(F)cc1 (stereo unspecified)	none
CCOc1ccc2nc(NC(=O)C3CSC4(C)CCC(=O)N34)sc2c1 (stereo unspecified)	none (no result: aSyn UTR inh, KLF5 inhibitor, TMEM16A inh)
N#C/C(=C(/O)COc1ccccc1)c1nc2ccccc2s1	none
CCCCCCOc1ccc(/C(C)=N/NC2=NCCN2)cc1[N+](=O)[O-]	none
O=C(Nc1nnc(-c2ccc(Br)cc2)o1)c1cccc(N2C(=O)CCC2=O)c1	none (no result: KLF5 inhibitor)
CCOC(=O)C1=C(C)N=c2s/c(=C/c3cccc([N+](=O)[O-])c3O)c(=O)n2C1c1ccccc1 (stereo unspecified)	TMEM16A inh 100
O=C(Nc1nnc(-c2ccc(Cl)cc2)o1)c1nc2ccccc2s1	TMEM16A act -13
CN(C(=O)COC(=O)c1c2c(nc3ccccc13)/C(=C/c1cccc([N+](=O)[O-])c1)CCC2)C1CCS(=O)(=O)C1 (stereo unspecified)	aSyn UTR inh 72
COc1cc(/C=C2\C(=O)ON=C2c2ccc(Cl)cc2)ccc1O	TMEM16A act -5.9 (no result: KLF5 inhibitor)
Cc1cc(=O)c(C(=O)Nc2ccc(N3CCOCC3)cc2N2CCOCC2)nn1-c1ccccc1Cl	none (no result: aSyn UTR inh, KLF5 inhibitor, TMEM16A inh)
CC(=O)c1ccc(NC(=O)CN2c3cccc4cccc(c34)S2(=O)=O)cc1	TMEM16A act -4.7 (no result: aSyn UTR inh, KLF5 inhibitor, TMEM16A inh)
Cc1cccc(NC(=O)c2ccccc2O)c1C	TMEM16A inh 25
N=c1c2c(ncn1Cc1ccco1)Oc1ccc3ccccc3c1C2c1ccccc1 (stereo unspecified)	none
Cc1ccc(-c2nc3cc(N)ccc3o2)c(C)c1	none
CCn1cc(CNC(=O)c2cc(COc3ccc(F)cc3Cl)on2)cn1	none
CCOC(=O)C(CCCCCOc1ccc([N+](=O)[O-])cc1)C(=O)OCC	TMEM16A inh 100
CCN1CCN(S(=O)(=O)c2ccc(Cl)c(C(=O)NC(C)c3ccccc3Cl)c2)CC1 (stereo unspecified)	none (no result: KLF5 inhibitor)
CCC(=O)NC(c1ccc(OC)cc1)c1c(O)ccc2ccccc12 (stereo unspecified)	none
Nc1ccc(/C=C/C(=O)c2cccs2)cc1	TMEM16A act -5.7
N#Cc1ccsc1NC(=O)C1=COCCO1	none (no result: aSyn UTR inh, KLF5 inhibitor, TMEM16A inh)
Cc1ccc(C)c(Cn2c(O)c(N=NC(=S)Nc3ccccc3F)c3ccccc32)c1	aSyn UTR inh 72
CCOc1ccc(/C=N/NC(=O)c2nnn(-c3nonc3N)c2COc2ccc(F)cc2)cc1	TMEM16A act -5.8
CC(C)(C)c1ccc(C(=O)N2CCN(C(=O)c3ccco3)CC2)cc1	none
Cc1ccccc1N/N=C/c1sc(=O)n(Cc2cccc(C(=O)O)c2)c1Cl	TMEM16A inh 25
CCCc1ccc(OCc2ccc(C(=O)N3CCSCC3)o2)cc1	TMEM16A inh 25
N#C/C(=C\c1ccc(N2CCOCC2)o1)C(=O)NCC1CCCO1 (stereo unspecified)	none
Cc1ccc(S(=O)(=O)C(C#N)c2nc3ccccc3nc2N2CC(C)OC(C)C2)cc1C (stereo unspecified)	TMEM16A inh 100
CCOc1ccccc1NC(=O)CSc1nc2ccccc2c(=O)n1CC1CCCO1 (stereo unspecified)	none
N#C/C(=C(/O)COC(=O)c1ccc(C#N)cc1)c1nc2ccccc2s1	TMEM16A inh 25
O=C(Cn1nc(-c2ccc(Cl)cc2)ccc1=O)NCC1CCCO1 (stereo unspecified)	TMEM16A act -17
O=C1C(=C2SCCCS2)CC/C1=C\c1ccc(F)cc1	aSyn UTR inh 119
O=C(CSc1nncn1-c1ccccc1)Nc1cc(Cl)cc(Cl)c1	TMEM16A inh 25
Nc1nc2c(s1)CC(c1ccccc1)CC2 (stereo unspecified)	TMEM16A inh 25
NC(=O)CCN1CCN(C(=O)c2ccc3nc(Cc4cccc(Cl)c4)oc3c2)CC1	none
CC(C)C[C@@H](CSc1ccccc1)N1CCN(CC(C)C)CCC1=O	none
CC(C)CC(=O)Nc1nc(=S)ss1	TMEM16A inh 100
CC1C(=O)C(C)C(c2ccc(Cl)cc2)NC1c1ccc(Cl)cc1 (stereo unspecified)	aSyn UTR inh 68 (no result: KLF5 inhibitor)
O=C(Nc1cccc(C(F)(F)F)c1)N(Cc1ccc(Cl)cc1)CC(O)C(F)(F)F (stereo unspecified)	TMEM16A inh 100
CN(CC(=O)Nc1ccccc1Cl)C(=O)COC(=O)c1ccc([N+](=O)[O-])cc1Cl	none (no result: KLF5 inhibitor)
CCCNc1ncnc2c1cnn2-c1ccc(OC)cc1	none (no result: aSyn UTR inh, TMEM16A act, TMEM16A inh, Jurkat NFkB inh, 697 NFkB inh)
